Our source for the outcome and AC50 values is PubChem BioAssay (EPA / NIEHS).

What is called AC50 is the concentration giving half of the maximal activity seen.

The target of assay [1] is human CYP2D6, CYP2D6 (gene 1565) (UniProt P10635). The assay is described as follows: NVS_ADME_hCYP2D6: NovaScreen (NVS) CYP450-related Enzyme Activity (ADME) Assay for human CYP2D6 (AID 2283107). In outline: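 Cell-free assay using recombinant human CYP2D6 expressed in insect cells, with a fluorogenic substrate read after 1 h. Primary screen in duplicate at 10 uM; actives followed up in concentration series. Loss of signal fitted relative to acetonitrile.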
Sequence of human CYP2D6, CYP2D6 (gene 1565) (P10635 whole entry, looked up): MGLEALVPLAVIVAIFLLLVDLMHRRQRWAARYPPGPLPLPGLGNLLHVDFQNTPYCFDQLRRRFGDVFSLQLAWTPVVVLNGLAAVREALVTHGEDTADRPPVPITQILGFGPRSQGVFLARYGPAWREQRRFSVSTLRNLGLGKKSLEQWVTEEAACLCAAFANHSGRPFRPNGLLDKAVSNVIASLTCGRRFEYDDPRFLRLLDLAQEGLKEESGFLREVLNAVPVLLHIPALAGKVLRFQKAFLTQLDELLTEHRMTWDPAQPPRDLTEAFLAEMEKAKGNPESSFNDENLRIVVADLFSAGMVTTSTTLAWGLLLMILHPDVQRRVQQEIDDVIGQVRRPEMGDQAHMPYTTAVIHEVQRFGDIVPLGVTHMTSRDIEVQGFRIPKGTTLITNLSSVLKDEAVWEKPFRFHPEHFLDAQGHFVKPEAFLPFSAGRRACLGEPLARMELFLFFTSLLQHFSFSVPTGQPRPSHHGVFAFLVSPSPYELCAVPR

Assay [2] has as its target human CYP2B6, CYP2B6 (gene 1555) (UniProt P20813). Put plainly: NVS_ADME_hCYP2B6: NovaScreen (NVS) CYP450-related Enzyme Activity (ADME) Assay for human CYP2B6 (AID 2283101). In outline: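 Recombinant protein, specific fluorescent substrate, read at 1 h post-dosing. Primary: single 10 uM, duplicate; follow-up: concentration series. Activity = signal loss vs acetonitrile baseline, with positive and negative controls on every plate.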

Assay [3] addresses human CYP2C9, CYP2C9 (gene 1559) (UniProt P11712). Put plainly: NVS_ADME_hCYP2C9: NovaScreen (NVS) CYP450-related Enzyme Activity (ADME) Assay for human CYP2C9 (AID 2283108). In a few lines:
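Recombinant human CYP2C9 expressed in SF9 cells, fluorogenic substrate, fluorescence read 0.75 h after dosing. Chemicals first run in duplicate at 10 uM, with actives followed in concentration series; loss of signal versus acetonitrile baseline.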

Another assay deals with rat CYP2B1, gene 24300. The assay is described as follows: NVS_ADME_rCYP2B1: NovaScreen (NVS) CYP450-related Enzyme Activity (ADME) Assay for rat CYP2B1 (AID 2283117). In a few lines:
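Recombinant rat CYP2B1 with fluorogenic substrate, read at 0.75 h. Primary screen in duplicate at 10 uM; compounds meeting threshold (e.g., 30% inhibition) re-run in concentration-response up to 20 uM. Fitted against acetonitrile control.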

Assay [4] deals with rat CYP2C11, Cyp2c11 (gene 29277) (UniProt P08683). Put plainly: NVS_ADME_rCYP2C11: NovaScreen (NVS) CYP450-related Enzyme Activity (ADME) Assay for rat CYP2C11 (AID 2283118). In a few lines:
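Cell-free recombinant rat enzyme with fluorescent substrate; readout 0.33 h after dosing, loss of signal versus acetonitrile control. Initial duplicate single-point at 10 uM; actives rerun in concentration series.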

The target of assay [5] is human CYP1A2, CYP1A2 (gene 1544) (UniProt P05177). The assay is described as follows: NVS_ADME_hCYP1A2: NovaScreen (NVS) CYP450-related Enzyme Activity (ADME) Assay for human CYP1A2 (AID 2283102).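 As to AC50: potency for inhibition since loss of fluorescence marks reduced CYP1A2 activity.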 In outline:
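Recombinant human CYP1A2 from insect cells, cell-free, fluorogenic substrate; read 0.5 h after dosing with loss of fluorescence signal indicating inhibition. Primary screen in duplicate at 10 uM, acetonitrile as negative control.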

Assay [6] addresses human CYP2C8, CYP2C8 (gene 1558) (UniProt P10632). The assay is described as follows: NVS_ADME_hCYP2C8: NovaScreen (NVS) CYP450-related Enzyme Activity (ADME) Assay for human CYP2C8 (AID 2283104; active = hit-call score of the fitted dose curve at least 0.9, where 1 is the maximum; inactive = score below 0.9). In a few lines: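 Recombinant human CYP2C8 with fluorogenic substrate, 0.5 h, fluorescence intensity; signal loss fitted versus acetonitrile. Screened in duplicate at 10 uM, then actives run in concentration-response up to 20 uM.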

Assay [7] has as its target human CYP2J2, CYP2J2 (gene 1573) (UniProt P51589). Put plainly: NVS_ADME_hCYP2J2: NovaScreen (NVS) CYP450-related Enzyme Activity (ADME) Assay for human CYP2J2 (AID 2283106). In a few lines:
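Cell-free assay of recombinant CYP2J2 with a fluorogenic substrate, read 1 h after dosing; loss of signal versus acetonitrile. Primary screen at 10 uM in duplicate, then concentration-response up to 20 uM for chemicals passing threshold (e.g., 30% inhibition).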

For assay [8], the target named is rat CYP1A2, Cyp1a2 (gene 24297) (UniProt P04799). The assay is described as follows: NVS_ADME_rCYP1A2: NovaScreen (NVS) CYP450-related Enzyme Activity (ADME) Assay for rat CYP1A2 (AID 2283115). How it is done:
NVS_ADME_rCYP1A2 is a biochemical, single-readout assay that uses extracted gene-proteins in a cell-free assay. Measurements were taken 1 hour after chemical dosing in a 96-well plate.NVS_ADME_rCYP1A2 is one of one assay component(s) measured or calculated from the NVS_ADME_rCYP1A2 assay. It is designed to make measurements of enzyme activity, a form of enzyme reporter, as detected with fluorescence intensity signals by Fluorescence technology.Data from the assay component NVS_ADME_rCYP1A2 was analyzed into 1 assay endpoint. This assay endpoint, NVS_ADME_rCYP1A2, was analyzed in the positive analysis fitting direction relative to Acetonitrile as the negative control and baseline of activity. Using a type of enzyme reporter, loss-of-signal activity can be used to understand changes in the enzymatic activity as they relate to the gene Cyp1a2. Furthermore, this assay endpoint can be referred to as a primary readout, because this assay has produced multiple assay endpoints where this one serves a enzymatic activity function. To generalize the intended target to other relatable targets, this assay endpoint is annotated to the cyp intended target family, where the subfamily is xenobiotic metabolism.
Binding assays used specific radioligands (tritiated, iodinated) with non-radioactive competitive displacement ligands in agonist or antagonist protocols (as indicated) and various reference compounds and inhibitors to titrate specific binding to receptors and transporters. Most enzyme assays (CYPs, kinases, phosphatases, proteases, HDACs) used recombinant protein and specific substrates (fluorescence mostly, some colorimetric and radioactive) and inhibitors, followed by a biochemical separation of substrate and product. All assays for the biochemical HTS were initially run in duplicate at a single concentration (10 uM for CYP450 assays and 25 uM for all others). […] Each assay was run with positive and negative controls, and concurrent controls on every plate. The follow-up (secondary) screen tested active chemical-pairs in concentration series, as well as a few additional assays not tested in the primary screen, some selected negative inactives, and several cases re-run in the concentration series for confirmatory purposes.

In assay [9] the target is human CYP4F12, CYP4F12 (gene 66002) (UniProt Q9HCS2). The assay is described as follows: NVS_ADME_hCYP4F12: NovaScreen (NVS) CYP450-related Enzyme Activity (ADME) Assay for human CYP4F12 (AID 2283111). In a few lines:
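Cell-free fluorescence assay of recombinant human CYP4F12 activity on a specific substrate, read 0.5 h after dosing. Primary screen in duplicate at 10 uM, then concentration series for actives; loss of signal fitted against acetonitrile negative control.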

Molecules are shown by their SMILES. Several values for one entry are separate records, joined by “and”; a condition that tells them apart may be missing. Equal entries are not always repeated. Inconclusive results are not listed. More than one record can exist for a structure, and the calls need not agree. Activity calls are given as the source filed them. The calls were made as follows, unless noted: active = hit-call score of the fitted dose curve at least 0.9, where 1 is the maximum; inconclusive = response in the unintended direction; inactive = score below 0.9.

Sequence of human CYP2C9, CYP2C9 (gene 1559) (P11712 whole entry, looked up): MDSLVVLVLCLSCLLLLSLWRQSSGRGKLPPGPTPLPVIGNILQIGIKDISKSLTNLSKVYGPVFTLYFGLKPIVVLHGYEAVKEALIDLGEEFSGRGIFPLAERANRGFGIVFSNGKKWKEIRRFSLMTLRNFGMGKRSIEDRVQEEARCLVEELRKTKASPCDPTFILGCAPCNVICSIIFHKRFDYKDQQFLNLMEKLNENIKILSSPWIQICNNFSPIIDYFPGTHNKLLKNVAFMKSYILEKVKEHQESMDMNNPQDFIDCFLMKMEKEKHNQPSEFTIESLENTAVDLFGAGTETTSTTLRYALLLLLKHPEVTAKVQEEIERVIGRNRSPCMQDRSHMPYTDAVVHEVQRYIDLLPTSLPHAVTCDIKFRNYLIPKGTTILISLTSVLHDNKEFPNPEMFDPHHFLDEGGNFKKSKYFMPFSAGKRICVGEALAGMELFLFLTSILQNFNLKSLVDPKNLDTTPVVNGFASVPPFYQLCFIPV
Sequence of human CYP2J2, CYP2J2 (gene 1573) (P51589 whole entry, looked up): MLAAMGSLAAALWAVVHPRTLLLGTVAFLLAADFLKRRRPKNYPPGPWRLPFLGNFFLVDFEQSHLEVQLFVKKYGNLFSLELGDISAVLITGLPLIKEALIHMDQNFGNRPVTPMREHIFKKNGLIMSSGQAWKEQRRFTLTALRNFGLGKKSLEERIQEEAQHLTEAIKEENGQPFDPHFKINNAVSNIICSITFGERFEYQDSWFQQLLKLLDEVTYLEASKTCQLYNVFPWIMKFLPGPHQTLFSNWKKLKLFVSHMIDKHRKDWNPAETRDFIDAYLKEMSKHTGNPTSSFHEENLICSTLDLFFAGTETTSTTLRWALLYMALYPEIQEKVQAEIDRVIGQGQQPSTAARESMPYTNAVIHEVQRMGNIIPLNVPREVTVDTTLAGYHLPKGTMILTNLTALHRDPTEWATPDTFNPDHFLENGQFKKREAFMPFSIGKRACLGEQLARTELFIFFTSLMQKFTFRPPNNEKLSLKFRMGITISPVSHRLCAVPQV
Sequence of human CYP1A2, CYP1A2 (gene 1544) (P05177 whole entry, looked up): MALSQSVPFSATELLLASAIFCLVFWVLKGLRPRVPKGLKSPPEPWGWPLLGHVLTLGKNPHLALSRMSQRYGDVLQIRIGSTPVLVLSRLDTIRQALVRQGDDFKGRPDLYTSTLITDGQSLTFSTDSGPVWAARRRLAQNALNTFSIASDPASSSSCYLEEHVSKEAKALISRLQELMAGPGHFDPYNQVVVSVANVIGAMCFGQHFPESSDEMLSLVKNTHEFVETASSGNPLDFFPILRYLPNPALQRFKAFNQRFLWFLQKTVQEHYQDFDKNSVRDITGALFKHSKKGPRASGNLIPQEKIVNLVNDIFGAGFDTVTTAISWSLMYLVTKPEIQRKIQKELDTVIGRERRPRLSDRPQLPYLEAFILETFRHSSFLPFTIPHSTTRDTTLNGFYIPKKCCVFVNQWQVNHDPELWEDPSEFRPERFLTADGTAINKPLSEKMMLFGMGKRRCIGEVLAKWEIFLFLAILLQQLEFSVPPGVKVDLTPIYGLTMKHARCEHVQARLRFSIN
Sequence of human CYP2B6, CYP2B6 (gene 1555) (P20813 whole entry, looked up): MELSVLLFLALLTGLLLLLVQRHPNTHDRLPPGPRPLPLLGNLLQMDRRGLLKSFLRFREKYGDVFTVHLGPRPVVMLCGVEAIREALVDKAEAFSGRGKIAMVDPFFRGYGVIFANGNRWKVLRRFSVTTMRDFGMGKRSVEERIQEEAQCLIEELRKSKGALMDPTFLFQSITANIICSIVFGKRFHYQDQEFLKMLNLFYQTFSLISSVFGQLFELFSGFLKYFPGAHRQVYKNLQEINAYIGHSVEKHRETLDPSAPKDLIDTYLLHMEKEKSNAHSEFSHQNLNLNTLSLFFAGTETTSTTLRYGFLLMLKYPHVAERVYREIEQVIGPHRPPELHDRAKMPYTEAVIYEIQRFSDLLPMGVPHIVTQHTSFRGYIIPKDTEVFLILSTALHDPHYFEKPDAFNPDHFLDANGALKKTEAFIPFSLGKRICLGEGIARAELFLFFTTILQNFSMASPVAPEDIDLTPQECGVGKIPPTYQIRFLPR
Sequence of human CYP2C8, CYP2C8 (gene 1558) (P10632 whole entry, looked up): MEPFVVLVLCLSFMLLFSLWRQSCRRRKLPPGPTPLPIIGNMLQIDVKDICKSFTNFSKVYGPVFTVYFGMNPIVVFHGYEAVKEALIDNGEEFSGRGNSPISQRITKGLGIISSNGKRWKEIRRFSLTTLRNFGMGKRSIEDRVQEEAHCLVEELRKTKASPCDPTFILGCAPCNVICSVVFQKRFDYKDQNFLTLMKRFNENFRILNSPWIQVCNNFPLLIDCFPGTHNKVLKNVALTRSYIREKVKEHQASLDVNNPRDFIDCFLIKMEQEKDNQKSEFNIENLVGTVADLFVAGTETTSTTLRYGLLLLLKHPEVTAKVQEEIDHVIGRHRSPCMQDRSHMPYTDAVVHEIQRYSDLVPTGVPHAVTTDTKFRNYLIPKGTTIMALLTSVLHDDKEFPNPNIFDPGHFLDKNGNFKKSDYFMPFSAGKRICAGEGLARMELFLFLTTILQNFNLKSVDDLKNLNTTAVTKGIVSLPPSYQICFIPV
Sequence of rat CYP2C11, Cyp2c11 (gene 29277) (P08683 whole entry, looked up): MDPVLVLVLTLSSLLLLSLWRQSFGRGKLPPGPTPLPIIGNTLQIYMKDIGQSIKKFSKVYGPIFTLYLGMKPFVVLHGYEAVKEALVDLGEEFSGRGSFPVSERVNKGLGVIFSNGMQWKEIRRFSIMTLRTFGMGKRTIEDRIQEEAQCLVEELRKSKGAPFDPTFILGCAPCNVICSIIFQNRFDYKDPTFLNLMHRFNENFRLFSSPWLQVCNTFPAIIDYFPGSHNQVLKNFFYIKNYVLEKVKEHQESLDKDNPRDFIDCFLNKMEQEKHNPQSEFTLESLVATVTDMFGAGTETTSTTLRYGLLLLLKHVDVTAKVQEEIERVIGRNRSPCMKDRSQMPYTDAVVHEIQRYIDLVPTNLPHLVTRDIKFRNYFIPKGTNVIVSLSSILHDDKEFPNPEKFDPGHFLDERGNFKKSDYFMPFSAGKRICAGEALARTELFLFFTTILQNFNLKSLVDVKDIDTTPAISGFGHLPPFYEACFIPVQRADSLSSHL
Sequence of human CYP4F12, CYP4F12 (gene 66002) (Q9HCS2 whole entry, looked up): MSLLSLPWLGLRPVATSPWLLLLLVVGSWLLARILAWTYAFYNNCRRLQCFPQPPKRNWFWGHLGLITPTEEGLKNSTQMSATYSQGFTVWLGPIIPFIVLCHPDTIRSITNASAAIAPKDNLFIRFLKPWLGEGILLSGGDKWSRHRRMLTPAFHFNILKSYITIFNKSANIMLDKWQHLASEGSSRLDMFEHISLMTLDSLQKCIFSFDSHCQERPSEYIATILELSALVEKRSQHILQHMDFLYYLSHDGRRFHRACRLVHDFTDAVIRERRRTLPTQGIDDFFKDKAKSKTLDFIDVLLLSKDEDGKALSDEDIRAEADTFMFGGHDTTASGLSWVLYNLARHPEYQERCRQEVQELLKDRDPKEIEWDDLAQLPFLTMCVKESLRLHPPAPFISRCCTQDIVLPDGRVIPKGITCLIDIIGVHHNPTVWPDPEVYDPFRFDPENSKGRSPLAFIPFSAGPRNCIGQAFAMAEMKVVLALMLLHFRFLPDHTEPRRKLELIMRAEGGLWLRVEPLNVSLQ
Sequence of rat CYP1A2, Cyp1a2 (gene 24297) (P04799 whole entry, looked up): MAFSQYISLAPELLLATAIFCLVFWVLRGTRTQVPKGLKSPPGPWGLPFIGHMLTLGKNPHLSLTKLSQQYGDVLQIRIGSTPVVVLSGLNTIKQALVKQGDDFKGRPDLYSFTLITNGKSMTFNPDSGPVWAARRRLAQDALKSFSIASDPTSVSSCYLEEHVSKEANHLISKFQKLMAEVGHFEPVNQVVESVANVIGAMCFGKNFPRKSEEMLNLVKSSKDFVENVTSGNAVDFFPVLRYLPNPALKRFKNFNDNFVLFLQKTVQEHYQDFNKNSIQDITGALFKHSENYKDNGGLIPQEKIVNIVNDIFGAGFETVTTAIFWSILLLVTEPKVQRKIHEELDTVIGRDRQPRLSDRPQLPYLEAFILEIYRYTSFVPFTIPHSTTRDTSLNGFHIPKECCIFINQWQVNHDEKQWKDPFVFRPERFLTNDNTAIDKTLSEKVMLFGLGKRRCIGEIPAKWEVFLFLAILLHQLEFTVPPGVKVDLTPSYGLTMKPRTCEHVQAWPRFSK

In the case of `N#Cc1cc(Br)c(O)c(Br)c1`, the outcome in assay [1] was inactive.
As for `N#CC(CCc1ccc(Cl)cc1)(Cn1cncn1)c1ccccc1` (configuration not stated), the AC50 in assay [2] was 429 nM (active); in [3], 1.14 µM (active); with rat CYP2B1, gene 24300 it was 69.2 nM (active); in [4] it was 267 nM (active).
Turning to `COC(=O)N(OC)c1ccccc1COc1ccn(-c2ccc(Cl)cc2)n1`, the AC50 in [5] was 912 nM (active); in assay [3] it was 1.26 µM (active); in assay [4] it was 809 nM (active). Besides, the outcome in assay [6] was inactive.
Regarding `CC(C)Oc1cc(-n2nc(C(C)(C)C)oc2=O)c(Cl)cc1Cl`, in assay [5], the AC50 was 6420 nM (active).
`OC(c1ccc(Cl)cc1)(c1cncnc1)c1ccccc1Cl` (configuration not stated): the AC50 is 5750 nM (active) in assay [2]; 10000 nM (active) in [6]; 2260 nM (active) in assay [7]; 2.35 µM (active) in assay [3]; 1170 nM (active) with rat CYP2B1, gene 24300; 6580 nM (active) in assay [4].
For the compound `C#CCOS(=O)OC1CCCCC1Oc1ccc(C(C)(C)C)cc1` (configuration not stated), the outcome in assay [5] and in assay [3] was inactive.
As to `CCOP(=S)(OCC)SCn1c(=O)oc2cc(Cl)ccc21`, the AC50 in [2] is 1250 nM (active); in assay [5] it was 2000 nM (active); in assay [1] it was 2800 nM (active); in [3], 1.8 µM (active); with rat CYP2B1, gene 24300, 708 nM (active); in assay [4], 993 nM (active). Moreover, the outcome in [7] and in [8] was inactive.
Turning to `CCc1nn(C)c(C(=O)NCc2ccc(C(C)(C)C)cc2)c1Cl`, the outcome in assay [6] was inactive.
For `CCCC1COC(Cn2cncn2)(c2ccc(Cl)cc2Cl)O1` (configuration not stated), the AC50 in [2] is 2780 nM (active); in [1] it was 13900 nM (active); in [3] it was 1.65 µM (active) and 4.57 µM (active); in the assay on rat CYP2B1, gene 24300, 799 nM (active) and 409 nM (active); in [4], 1450 nM (active). Besides, the outcome in [7] was inactive.
Regarding `CCON=C(CC)C1=C(O)CC(c2c(C)cc(C)cc2C)CC1=O` (configuration not stated), in the assay on rat CYP2B1, gene 24300, the outcome was inactive.
`COc1ccc(C(c2ccc(OC)cc2)C(Cl)(Cl)Cl)cc1`: the outcome in [6] was “inactive”; in assay [9], “inactive”; in the assay with rat CYP2B1, gene 24300 it was “inactive”; in [4], “inactive”. Besides, the concentration at half-maximal activity (AC50) in assay [3] was 10 µM (active).
As for `C=CCC1=C(C)C(OC(=O)C2C(C=C(C)C)C2(C)C)CC1=O` (configuration not stated), in assay [2], the outcome was inactive. Moreover, in assay [3], the AC50 is 7.07 µM (active) and 14.6 µM (active) and 6.76 µM (active); the compound was called inactive.
For the compound `CN(C)C(=S)SSC(=S)N(C)C`, the AC50 is 6560 nM (active) in assay [7]; 2150 nM (active) in [1]; 1.92 µM (active) in [3]; 2110 nM (active) with rat CYP2B1, gene 24300. Besides, the compound was classed as inactive in assay [8].
Turning to `CS/C(C)=N/OC(=O)N(C)SN(C)C(=O)O/N=C(\C)SC`, the concentration at half-maximal activity (AC50) in assay [7] is 2790 nM (active); in assay [1], 934 nM (active); in assay [3] it was 5.64 µM (active); in [4], 3660 nM (active). Further, in assay [9], the compound was called inactive.
